Screening data deposited in PubChem by several laboratories.
Rows were chosen to be rich in hits. Some 4% of all compounds tested hit in one or more screens of this group.
Mtb bLac sens: beta-lactam sensitization of Mtb H37Rv | 330,000 compounds, 0.27% hits | inhibition, % at 25 µM | M. tuberculosis H37Rv growth with meropenem, percent inhibition | AID 434955; call rule not given here;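 further: growth measured after seven days incubation then overnight dye step; 0% = bacteria only wells and 100% = bacteria with antibiotic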
GDH-TPI counter-1: inhibits GDH-TPI coupling enzymes, artifact for Mtb FBA screen; GDH-TPI coupled enzyme counterscreen, NADH absorbance; inhibition, % at 4.8 µM; 360,000 compounds, 1.2% hits; AID 588335; in the data active means inhibition above about 30%;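 further: 0% = DMSO wells and 100% = wells lacking the enzyme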
RecA intein inh: Mtb RecA intein splicing inhibition. 290,000 compounds, 0.75% hits. inhibition, % (concentration not given with the values). P9WHJ3. cell-free RecA intein splicing, fluorescence; in the data active means inhibition above about 30%;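 further: 0% = vehicle wells and 100% = reference inhibitor control wells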
Rv3671c inh: inhibits the M. tuberculosis serine protease Rv3671c; P9WHR9; inhibition, % at 5.96 µM; 320,000 compounds, 0.048% hits; in the data active means inhibition above about 38%;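 further: extracellular domain of Rv3671c used as enzyme; 0% = enzyme with DMSO and 100% = no enzyme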
Target sequence (P9WHR9 whole entry, looked up, the tested form may be a part): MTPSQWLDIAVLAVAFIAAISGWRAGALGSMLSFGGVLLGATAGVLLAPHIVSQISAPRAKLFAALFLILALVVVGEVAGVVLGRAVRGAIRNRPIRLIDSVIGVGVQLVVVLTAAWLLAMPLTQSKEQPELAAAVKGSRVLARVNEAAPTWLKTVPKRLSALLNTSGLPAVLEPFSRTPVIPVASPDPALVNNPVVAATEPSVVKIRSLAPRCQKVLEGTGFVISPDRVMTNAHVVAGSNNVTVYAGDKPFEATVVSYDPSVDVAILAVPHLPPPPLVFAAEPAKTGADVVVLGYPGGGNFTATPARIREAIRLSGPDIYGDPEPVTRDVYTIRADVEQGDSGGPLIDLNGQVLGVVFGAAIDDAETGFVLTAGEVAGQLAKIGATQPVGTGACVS
UGM FP inh: inhibitors of M. tuberculosis UDP-galactopyranose mutase; 320,000 compounds, 0.06% hits; purified UGM, fluorescence polarization probe displacement; inhibition, % at 10 µM; in the data active means inhibition above about 10%, passing the limit was not always enough
Mtb FBA inh: Mtb fructose-bisphosphate aldolase inhibition; AID 588726; 360,000 compounds, 2.3% hits; purified M. tuberculosis FBA, fluorescence read-out; P9WQA3; inhibition, % at 1 µM;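 further: 0% = vehicle and 100% = reference inhibitor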
Mtb FBA inh conf: Mtb FBA inhibition, confirmed; shares compounds with Mtb FBA inh; purified M. tuberculosis FBA, fluorescence read-out; inhibition, % at 1 µM; 5,600 compounds, 78% hits; AID 651616;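 further: 0% = vehicle wells and 100% = reference inhibitor wells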
GDH-TPI counter-2: counter-screen for M. tuberculosis FBA inhibitors: GDH-TPI coupled enzyme inhibition; shares compounds with Mtb FBA inh; GDH-TPI coupled enzyme counterscreen, fluorescence; inhibition, % at 1 µM; 5,600 compounds, 81% hits; in the data active means inhibition above about 10%
* marks the source's active call; other numbers are inactive results; nt = no result shown; + = active, no number. Unless noted, no stated cut-off is given here; in the data, active means inhibition above about 27%; inactive means the rest.

SMILES	Mtb bLac sens	GDH-TPI counter-1	RecA intein inh	Rv3671c inh	UGM FP inh	Mtb FBA inh	Mtb FBA inh conf	GDH-TPI counter-2
Cc1cc(SCC(=O)NCC(c2cccs2)N2CCOCC2)c(C)cc1Br (stereo not given)	2	0	6	-1	-1	-1	nt	nt
CCOC(=O)c1ccc(NC(=O)Cn2nnc(-c3ccccc3C)n2)cc1	88	-5	3	-68	2	-10	nt	nt
CCn1c(/C=C/c2ccccc2)nc2ccccc21	47	65*	4	0	0	58*	+	+
COc1ccc(-c2oc3ccc(N4CCOCC4)cc3c2/C=C/c2ccc(OC)c(OC)c2)cc1	26	40*	-5	-2	1	36*	+	176*
Cc1ccc(S(=O)(=O)n2c(N)nc3cc(C)c(C)cc32)cc1	nt	0	nt	nt	nt	-2	nt	nt
Nc1cc2c3c(cccc3c1)C(=O)N(CCN1CCCC1)C2=O	5	-1	-13	-11	5	-5	nt	nt
COc1ccc(Cc2nc3ccc(C(=O)NC(C)c4cnn(C)c4)cc3o2)cc1 (stereo not given)	0	1	-6	nt	2	6	nt	nt
C=C(C)c1nc(Oc2ccccc2)nc(Oc2ccccc2)n1	nt	-4	nt	nt	nt	-1	nt	nt
Cc1cc(=O)oc2c(C)c(OCC(=O)NC3CC(C)(C)NC(C)(C)C3)ccc12	5	10	-4	1	-4	18	nt	nt
O=C(Nc1cccc(-c2cn3ccccc3n2)c1)C1CC1	-1	14	-1	-2	-2	36*	112*	88*
Nc1ccccc1C(=O)Nc1nccs1	-9	7	nt	-3	-2	55*	128*	84*
CCOc1ccc(NC(=O)Nc2ccon2)cc1	13	-10	4	-4	0	-1	nt	nt
OCCN1CCN(c2nc(NCc3ccco3)c3ccccc3n2)CC1	-4	18	7	5	3	7	nt	nt
COc1ccccc1C(O)c1ncc(-c2cccc3ccccc23)[nH]1 (stereo not given)	nt	11	nt	nt	nt	60*	+	+
CC(C)(C)NC(=O)C[C@H]1C[C@H](C(=O)N2CCOCC2)[C@@]2(C)c3[nH]c4cc(-c5ccco5)ccc4c3CCN2C1=O	nt	5	nt	nt	nt	31*	50*	45*
Oc1ccc2ccccc2c1CNc1cnc2ccccc2c1	99	30	0	-1	2	50*	-5	-6
CCOC(=O)COc1ccc2c(c1)C(=O)CC1(CCN(C(C)=O)CC1)O2	nt	12	-7	-3	2	57*	+	+
CCN1C(=O)CS/C1=N\S(=O)(=O)c1ccc(C)cc1	-10	4	0	-2	0	47*	77*	79*
N#CCc1ccc(NC(=O)CSc2nnc(C3CC3)n2C2CC2)cc1	2	9	nt	-3	2	-2	nt	nt
CCN1CCN(C(=O)COc2ccc3c(c2)C(=O)CC2(CCN(C(C)=O)CC2)O3)CC1	-4	-6	-9	7	0	33*	61*	56*
Cn1ccnc1-c1nnn(-c2ccc(Cl)c(Cl)c2)n1	96	7	2	3	-1	3	nt	nt
c1csc(-c2nc3ccccc3[nH]2)c1	-7	8	nt	4	-3	48*	63*	47*
CCOC(=O)C1CCN(C2CCN(C(=O)c3oc4c(C)c(C)ccc4c3C)CC2)CC1	95	1	-1	-9	-1	-1	nt	nt
Cc1ccc(-c2csc3nc4cc(C(=O)NC5CCC(O)CC5)ccc4c(=O)n23)cc1 (stereo not given)	-7	6	-3	-10	-4	30*	0	-2
NC(=O)CSc1n[nH]c(=O)n1CCc1ccccc1	7	0	-3	-1	-2	1	nt	nt
CCOC(=O)c1nc2c(ccc3ccccc32)cc1C	20	3	2	-3	-2	31*	+	168*
